About 13,000 (27%) of roughly 48,000 compounds showed an effect of 50% or more. This is one part of the list.
Each molecule was assayed on Wolbachia pipientis (assay: Anti-Wolbachia Cell-Based Screen). Settings: 5 µM.
Type: functional
Parameters: scale not given: in the data most compounds retested in dose-response had high values

SMILES	Percent Effect [%]
CCC(C)NC(=O)c1nn(C)c(NC(=O)c2ccccc2OC)c1F (stereo not given)	131.5
N#Cc1ccccc1CC1CCCS(=O)(=O)C1 (stereo not given)	23.18
O=C(NCC1COC2(CCOCC2)O1)c1csc(-c2cccc(Cl)c2)n1 (stereo not given)	108.1
Cc1cccnc1N1CCC(c2nccn2Cc2cscn2)CC1	-9.317
CCn1c(CN2CCCC2)nnc1C1CCN(Cc2cc(C)no2)CC1	-0.1861
CC(=O)c1cccc(NC(=O)Cn2cnc(-c3ccccc3)cc2=O)c1	-1.653
O=S1(=O)NC2(CCCN(Cc3ccc(Cl)cc3)C2)COc2ccccc21 (stereo not given)	134.9
CC(C)c1noc(CCC(=O)NCC2CCS(=O)(=O)C2)n1 (stereo not given)	6.847
CCOc1cccc2c1OCC(C(=O)NS(=O)(=O)c1cccs1)=C2	95.96
O=S(=O)(c1cccs1)N1CCC(c2nc(-c3cccs3)no2)CC1	1.77
COc1cccc(CNCc2cccnc2)c1	125.9
Cc1ccc(N2CCN(CC3CC3)C3(CCN(C(C)C)CC3)C2=O)cn1.O=C(O)C(F)(F)F	-1.753
Cc1ccc(CN2CCCC3(CCCCN3S(C)(=O)=O)C2)s1.O=C(O)C(F)(F)F (stereo not given)	-28.3
Cc1nn(C)cc1S(=O)(=O)N[C@@H]1CC[C@@H](n2ccnc2C)[C@@H]1O	99.22
COC(=O)CC(NC(=O)CCCn1cccn1)c1ccc(Cl)cc1 (stereo not given)	-43.24
Cn1ccnc1C(=O)N1CCC2(CCN2CC2CC2)C1.O=C(O)C(F)(F)F (stereo not given)	-29.26
Cc1nc(CO[C@H]2CN(C(=O)c3ccc[nH]3)[C@@H]3COC[C@H]23)cs1.O=C(O)C(F)(F)F	-0.1564
COc1ccnc(N(C)Cc2ccccc2O)n1	-0.8473
CCOC(C)c1nc(CN2CCC(CNC(C)=O)CC2)cs1 (stereo not given)	-3.059
Cc1ncccc1OC1(C(=O)NCCCN2CCOCC2)CCNCC1	-8.588
CCOc1ccc(CN(C)C(=O)c2nc(N3CCCC3)ncc2Cl)cc1	16.2
Cc1nc([C@@H]2C[C@@H]3CCN(C(=O)c4ccnnc4)C[C@H]3O2)sc1C	3.729
CC(C)(NS(C)(=O)=O)c1nc(-c2ccncc2)no1	92.68
O=C(CCn1cc(Cl)cn1)N1CCC2(CC1)[C@H](O)C[C@@H]2OCCO	-14.25

SMILES	Percent Effect [%]
Cc1ccc(CN2CCc3[nH]nc(C(=O)N(C)C)c3C2)s1.O=C(O)C(F)(F)F.O=C(O)C(F)(F)F	-17.1
CCOC(=O)N1CCN(CC(=O)Nc2nnc(CC)s2)CC1	-11.16
CSc1nnc(CC2CCN(C(=O)COc3cccnc3)CC2)n1C	8.261
c1ccc(CN2CCN(C3CCOC4(CCOCC4)C3)CC2)nc1 (stereo not given)	115.7
COc1c(CNCc2ccc(Cn3ccnc3)cc2)c(C)nn1C	103
CC(=O)N1N=C(c2cccs2)OC1C(=O)Nc1ccc(C)cc1 (stereo not given)	119.7
Cc1cnn(CC(C)NCc2ccc(OCc3ccncc3)cc2)c1 (stereo not given)	2.463
Cc1cn(Cc2ccccc2)nc1N	112.8
COCc1ccccc1NC(=O)[C@@H]1CCCN1C(=O)c1ccco1	6.983
Cc1cc(C(=O)NCC(O)c2ccc(Cl)s2)c(C)o1 (stereo not given)	-36.26
Cc1nc2c(C(=O)N[C@H]3C[C@H]4CN(C)CCN4C3)cccc2[nH]1	8.866
COc1cccc(-c2noc(C3CCN(Cc4ccncc4)C3)n2)c1 (stereo not given)	126.2
CN(C)C(=O)C1SCCc2ccccc21 (stereo not given)	-15.52
Cc1nc(CN)cc(N2CCC(O)(c3ccc(Cl)cc3)CC2)n1	-14.21
CSc1cccc(CN2CCC(CCC(=O)NC3CC3)CC2)c1	0.2093
Cc1nnc(NCCc2coc(-c3ccc(F)cc3)n2)c(C#N)c1C	5.844
COCCCN1CCCN(C(C)C(=O)Nc2cccc(I)c2)CC1 (stereo not given)	23.62
O=C(O)C(F)(F)F.O=C(O)C(F)(F)F.c1csc(CN2CCC3(COCCN(CC4CC4)C3)C2)n1 (stereo not given)	26.97
CN(C(=O)Nc1cccc(C#N)c1)C1CCN(c2ccccn2)CC1	-13.99
Cc1noc(C)c1CCCNC(=O)C1CCCN(C(=O)C2CC2)C1 (stereo not given)	-0.7156
CCS(=O)(=O)N1Cc2[nH]nc(COCc3cccnc3)c2C1.O=C(O)C(F)(F)F	98.27
CNC(=O)C1CN(C)CCN1c1nc(C)cc(C)n1 (stereo not given)	94.41
CC[C@H](C)Nc1nccc(-c2cnc3sc(C)c(C)n3c2=O)n1	-3.163
CC(C)n1cc(CN2CCCN(C(=O)C(C)n3cccn3)CC2)cn1 (stereo not given)	97.33

SMILES	Percent Effect [%]
CCc1ccccc1OC1CN(C(=O)c2cccs2)C1	3.168
CCOCCNC(=O)C(CCSC)NC(=O)c1ccc2ccccc2n1 (stereo not given)	5.309
C[C@@H](CO)Nc1cc(-c2cn[nH]c2)ncn1	112.5
O=C(C1=CCCC1)N1C[C@H]2CCC[C@@]2(COCc2ccncc2)C1.O=C(O)C(F)(F)F	12.49
CN(C1CCCC1)C(C)(C)C(=O)NCCNC(N)=O	-0.4481
Cn1cc(CN2C[C@@H](N3CCCC3=O)[C@H]3OCCC[C@H]32)cn1	16.86
CC(=O)N1CCC(c2nccnc2-c2ccc(C(=O)O)cc2)CC1	96
O=C(C1CCCOC1)N1CCCCc2ccccc21 (stereo not given)	-3.66
CC(=O)NC1CCN(c2ccc(C#N)cc2C(F)(F)F)CC1	29.91
Cc1ncc(S(C)(=O)=O)c(N2CCCCCC2)n1	3.738
CC(C)N(CC(N)=O)Cc1csc(COc2ccc(F)cc2)n1	-2.254
CCCc1nnc(NC(=O)NC2CCOc3ccccc32)s1 (stereo not given)	-4.049
CC(=O)N1CCCC1c1nc(C)no1 (stereo not given)	122.1
COc1cc(CCC(=O)NCC2CCCN2C)ccc1OCC(F)(F)F (stereo not given)	-0.8695
COc1ccccc1-n1cc(CN2CCN(C)[C@@H]3CS(=O)(=O)C[C@@H]32)cn1	-2.085
CC(C)N1CCC2(CCCN(Cc3ccc(F)cc3)C2=O)C1 (stereo not given)	-24.02
CCCOc1ccc(C(=O)N2CCN3CCNC(=O)C3C2)cc1Cl (stereo not given)	-5.744
N#Cc1ccnc(N2CCN(CC(O)c3ccc(F)cc3F)CC2)c1 (stereo not given)	-23.85
CN1C(=O)C2(CCN(C(=O)c3ccccc3)CC2)c2cc(F)ccc21.Cl	-1.303
CS(=O)(=O)CCNCc1ccc(OCc2cscn2)cc1	-7.403
Cc1cc(C)n(CCCn2cncc2-c2ccc3c(c2)CC(C)N3C)n1.Cl (stereo not given)	95.59
CCc1cnccc1C(=O)NC1CCN(C(=O)OC)CC1	94.08
O=C(CNC(=O)C1CC1)Nc1c(F)cccc1Oc1ccccc1	-3.554
CN(CC1(C)COC1)C(=O)c1cc(-c2ccnn2C)nc2ccccc12	116.9

SMILES	Percent Effect [%]
O=C(CC1CC1)N[C@@H]1CN(C(=O)c2ccsc2)C[C@@H]2CCCO[C@@H]21	100.4
CCN(CC)C(=O)CCNC(=O)N(C)Cc1ccc(SC)c(OC)c1	28.83
CC(C)C[C@H](N)COc1cccc(F)c1Oc1cccc(Cl)c1	101.2
CCNC(=O)C1CCN(Cn2nc(-c3ccccc3)oc2=O)CC1	32.26
c1cc(-c2noc([C@@H]3CCCN3C3CCC3)n2)cc(N2CCCC2)n1	-5.247
OCc1cccc(CNCc2cccc3c2OCCO3)c1	91.71
Cc1nn(C(=O)c2cccnc2)c(C)c1C	108.2
CSc1ccc2c(C)cc(N[C@@H](C)CO)nc2c1	-9.02
Cc1cccc(CN2CCOC3(COCCN(CCN(C)C)C3)C2)n1.O=C(O)C(F)(F)F.O=C(O)C(F)(F)F.O=C(O)C(F)(F)F (stereo not given)	-6.557
Cc1ccc(C)c(NC(=O)Cn2nc(C)c(C#N)c2N)c1	-3.359
CC(C)(C)n1cc(C#N)cc1NC(=O)CCS(=O)(=O)C1CCCC1	-10.01
CCN1CC[C@@H]2OC[C@H](C(=O)NCc3cccs3)C[C@@H]2C1	91.2
CNC(=O)CN1CCC(c2nn(C)c(=O)n2-c2ccccc2)CC1	1.276
O=C(c1ccc(-n2cc(Br)cn2)cc1)N1CCN(c2cnccn2)CC1	12.88
CCC(C)(C)C(=O)NCCCOC1CCOC1 (stereo not given)	-11.1
O=C(c1ccco1)N1CCCn2cnc(COCC3CC3)c2C1	-7.899
CCn1nc(C)cc1C(=O)N1CCOc2cc(C)ccc21	-0.2889
Cc1noc(C)c1CN1CC[C@H]2OCC[C@@H](C(=O)NCC3CC3)[C@@H]2C1.O=C(O)C(F)(F)F	-16.42
CCC(CO)N(Cc1ccccc1C)Cc1ccccc1C(=O)O (stereo not given)	-4.887
CCC(CNC1CCN(C(=O)N(C)C)CC1)Oc1ccccc1C (stereo not given)	14.11
Cn1ccnc1C(=O)NCc1cc(=O)n2c(n1)CN(CC1CC1)CCC2	-4.321
CC(NC(=O)Cn1ccc(=O)n(C)c1=O)c1ccccc1F (stereo not given)	122
Cc1nc([C@@H]2C[C@H]3CN(Cc4scnc4C)C[C@H]3O2)no1	-8.778

— ChEMBL document CHEMBL3988442, “University of Dundee, Small-Polar-MMV Screening Library” (2021)
